Screening data deposited in PubChem by NMMLSC.
Bfl-1 Bim block = disrupts Bim binding to human Bfl-1; Q16548; Bead-based flow cytometry, Bim-Bfl-1 binding inhibition; inhibition, % at 10 µM; hit rate 0.12% among 190,000; AID 1008
Target sequence (Q16548 whole entry, looked up): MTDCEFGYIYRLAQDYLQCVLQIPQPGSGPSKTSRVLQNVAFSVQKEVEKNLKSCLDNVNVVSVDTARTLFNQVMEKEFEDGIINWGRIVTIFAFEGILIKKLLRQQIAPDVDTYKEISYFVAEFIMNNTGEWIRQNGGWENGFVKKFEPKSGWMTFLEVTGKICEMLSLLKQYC
Bim-Bcl-W = inhibitors of Bim-Bcl-W interaction, human. hit rate 0.02% among 190,000. inhibition, % at 10 µM. bead-based flow cytometry, Bim peptide-Bcl-W binding;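 also: higher means less fluorescent Bim peptide bound to Bcl-W beads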
Target sequence (Q92843 whole entry, looked up): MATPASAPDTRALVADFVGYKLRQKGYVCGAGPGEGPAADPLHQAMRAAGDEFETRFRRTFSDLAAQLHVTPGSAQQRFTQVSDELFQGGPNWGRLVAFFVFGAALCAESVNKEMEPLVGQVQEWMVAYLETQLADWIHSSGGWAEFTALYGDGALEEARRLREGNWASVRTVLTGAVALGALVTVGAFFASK
Bcl-B Bim block = inhibitors of Bim-Bcl-B interaction, human | bead-based flow cytometry, Bim peptide-Bcl-B binding | inhibition, % at 10 µM | hit rate 0.073% among 190,000
Target sequence (Q9HD36 whole entry, looked up): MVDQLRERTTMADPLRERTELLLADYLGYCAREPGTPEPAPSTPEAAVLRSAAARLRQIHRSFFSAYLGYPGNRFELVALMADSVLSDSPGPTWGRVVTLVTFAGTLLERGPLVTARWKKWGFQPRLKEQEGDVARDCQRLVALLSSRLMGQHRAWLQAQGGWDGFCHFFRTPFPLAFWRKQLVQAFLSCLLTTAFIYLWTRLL
Bcl-XL Bim block = disrupts Bim peptide binding to human Bcl-XL | Q07817 | bead flow cytometry, fluorescence | inhibition, % at 10 µM | hit rate 0.04% among 190,000
Bim-Bcl-2 = disrupts Bim peptide binding to human Bcl-2; P10415; Bead-based flow cytometry, Bim peptide-Bcl-2 binding; inhibition, % at 10 µM; hit rate 0.06% among 190,000; in the data active = inhibition above about 40%
Bim-Bcl-XL DR = Bim-Bcl-XL interaction regulation, dose confirmation; 40 tested, under 10 active; bead-based flow cytometry, Bim-Bcl-XL binding; inhibition of binding at 100 µM; AID 2084; shares compounds with Bfl-1 Bim block; call rule not given here
Numbers stand for hits; i = inactive; nt = not tested or not shown. In the library only some 0.2% were active in any assay of this set; here they are far more common. Rule as the data show it, unless noted: active = inhibition above about 40%.

SMILES	Bfl-1 Bim block	Bim-Bcl-W	Bcl-B Bim block	Bcl-XL Bim block	Bim-Bcl-2	Bim-Bcl-XL DR
COc1ccccc1NC(C)=O	i	i	i	i	i	nt
Cc1ccc(-c2cc(-c3ccc(F)cc3)c(C#N)c(N)n2)o1	i	i	i	i	i	i
CN(Cc1ccccc1)c1ccc(S(=O)(=O)N2CCC(C(=O)O)CC2)cc1[N+](=O)[O-]	i	i	i	i	i	nt
CCOC(=O)C(C)Sc1nnc(NC(=O)c2ccc3c(c2)OCO3)s1 (configuration not stated)	i	i	i	i	i	nt
Cc1ccc(OCc2cn3cccnc3n2)cc1	i	i	58	i	i	nt
NC(=O)CSc1nnc(Cn2cnc3ccccc32)o1	65	i	i	i	i	nt
COc1ccc(NC(=O)C(=O)N2N=C(C(C)C)CC2(O)C(F)(F)F)cc1 (configuration not stated)	i	i	i	i	i	nt
CC(=O)N1N=C(c2ccc(C)o2)CC1c1cccc(F)c1 (configuration not stated)	i	i	i	i	i	nt
CN(C)S(=O)(=O)N(CC(=O)Nc1ccccc1C(F)(F)F)c1ccccc1	nt	i	nt	i	86	nt
CCN(CC)c1ccc(NC(=O)c2ccccc2F)cc1S(=O)(=O)Nc1ccccc1OC	i	i	i	i	i	i
CN(C)[C@@H]1C(=O)C(C(=O)NCN2CCCC2)=C(O)[C@@]2(O)C(=O)C3=C(O)c4c(O)cccc4[C@@](C)(O)C3CC12 (some centres not stated)	i	i	43	i	i	nt
COC(=O)/C(=C/c1c[nH]c2ccccc12)NC(C)=O	i	i	i	i	i	nt
COCCSc1nnc(NC(=O)C2CC(=O)N(c3ccccc3)C2)s1 (configuration not stated)	i	i	i	i	i	nt
CN(CCO)c1cc(Sc2nc3ccccc3s2)c2nonc2c1[N+](=O)[O-]	50	i	i	i	i	i
C=CSc1sc(Cl)c(N2CCOCC2)c1[N+](=O)[O-]	i	i	i	i	i	nt
Cc1cc(-c2cc(-c3ccc(Cl)cc3)nc(N)c2C#N)co1	40	i	i	i	i	i
CCN(CC)C(=O)COC(=O)c1cc(-c2ccco2)nc2ccccc12	45	i	i	i	i	i
COc1ccc(C2=Nn3c(nnc3-c3ccco3)SC2)cc1OC	i	i	i	44	i	nt
C=CS(=O)(=O)c1sc(Cl)c(N2CCOCC2)c1[N+](=O)[O-]	48	i	i	i	i	i
CCOC(=O)CCCNC(=O)c1cncc(O)c1	46	i	68	i	72	nt
Cc1ccc(CN2CCN(Cc3cccn3-c3nccs3)CC2CCO)cc1 (configuration not stated)	i	i	i	i	i	nt
Cc1ccc(-c2cc(-c3ccc(C)o3)nc(N)c2C#N)cc1	nt	i	nt	i	85	i
Cc1ccc(-c2cc(-c3ccc4c(c3)OCO4)c(C#N)c(N)n2)o1	i	i	i	i	i	nt
CCc1ccc(OCC(=O)N/N=C(\C)c2ccc3c(c2)OCCO3)cc1	i	i	i	i	i	nt
CCOc1cc(S(=O)(=O)Nc2ccc(Cl)cn2)ccc1F	i	i	i	i	i	nt
SMILES	Bfl-1 Bim block	Bim-Bcl-W	Bcl-B Bim block	Bcl-XL Bim block	Bim-Bcl-2	Bim-Bcl-XL DR
CCN1C(=O)/C(=C\C=C2/C=CC=CN2CC)SC1=S	i	i	i	i	i	i
COC(=O)C1=C(C(=O)OC)C2C(C)=CC(C)=CN2C(C(=O)OC)=C1C(=O)OC (configuration not stated)	i	i	i	i	i	nt
CCOc1c(Cl)cc(CNc2ccc(S(N)(=O)=O)cc2)cc1OC	i	i	i	i	i	nt
Cc1cc(N)ccc1-n1c(C)ccc1C	i	i	i	i	i	nt
COc1ccccc1C(=O)Nc1sc2c(c1C(=O)NCc1ccco1)CCCC2	i	i	i	i	i	nt
Cc1ccc(C=NNC(=O)CSc2nnc(-c3ccc(Cl)cc3)n2-c2ccccc2)o1	nt	nt	nt	nt	nt	i
S=c1[nH]cc(-c2ccccc2)n1-c1ccccc1	i	i	i	i	i	i
COc1cccc(C(C(=O)NC2CCCC2)N(CC2CCCO2)C(=O)Cc2cccs2)c1 (configuration not stated)	i	i	i	i	i	nt
CCN1C(=O)/C(=C2/C=CC=CN2C)SC1=S	i	i	i	i	i	nt
CCn1c(C)nc2cc(C(=O)N/N=C/c3ccc(O)c(O)c3O)ccc21	52	i	i	i	i	nt
CCOc1c(Cl)cc(CNc2ccc(N3CCCC3)cc2)cc1OC	41	i	i	i	i	nt
Cc1nonc1NC(=O)CSc1nnc(-c2ccoc2C)n1C	44	i	i	43	i	nt
Cc1cc(C)nc(SC(C)CNS(=O)(=O)c2ccccc2)n1 (configuration not stated)	i	i	i	i	i	nt
COc1ccccc1NC1=C(NC(C)=O)C(=O)c2ccccc2C1=O	42	i	i	i	i	i
O=C(/C=C/c1ccc(-c2ccccc2[N+](=O)[O-])o1)c1ccccc1	i	i	i	i	i	i
O=C(OCC(=O)c1ccc[nH]1)c1ccccc1	52	i	74	i	79	nt
COc1ccc(S(=O)(=O)NCCOc2cccc3cccnc23)cc1OC	44	i	65	i	76	nt
CCN(CCCNC(=O)C1CCN(S(=O)(=O)c2cnc[nH]2)CC1)c1cccc(C)c1	i	i	i	i	i	nt
CC(C)COc1ccc(N)cc1OCC(C)C	i	i	i	i	i	nt
CC(=O)c1cccc(NC(=O)C2C3C=CC(C3=C(c3ccccc3)c3ccccc3)C2C(=O)O)c1 (configuration not stated)	i	i	i	i	i	nt
CNC(=O)/C(C#N)=C/c1ccc(-c2ccccc2[N+](=O)[O-])o1	i	i	i	i	i	nt
Cc1ccc(C)c(/C=C/C(=O)c2ccccc(=O)c2O)c1	41	i	i	i	i	nt
Cc1ccc(NC(=O)C/C(N)=N/OC(=O)c2ccccc2)cc1	51	i	64	i	73	nt
CCOc1cc(S(=O)(=O)Nc2ccccn2)ccc1F	nt	i	nt	i	89	nt
O=C1/C(=C\c2ccco2)NC(=S)N1c1ccccc1	i	i	i	i	i	i
SMILES	Bfl-1 Bim block	Bim-Bcl-W	Bcl-B Bim block	Bcl-XL Bim block	Bim-Bcl-2	Bim-Bcl-XL DR
CCCC1=[N+](CC)CCn2c(C)ccc21	i	i	i	i	i	nt
O=C(/C=C/NNC(=O)c1ccccc1)c1ccc(Br)cc1	i	i	i	i	i	nt
O=c1c2c(n3nnnc3n1Cc1ccccc1)-c1ccccc1CC21CCCC1	i	i	69	i	i	i
CCN(CC)c1ccc(NC(=O)c2ccccc2Br)cc1S(=O)(=O)Nc1ccccc1OC	i	i	i	i	i	i
CN(C)S(=O)(=O)c1cccc(NC(=O)COC(=O)COc2ccccc2[N+](=O)[O-])c1	i	i	i	i	i	nt
COc1ccc(NC(=O)Cn2c(CCC(=O)O)ccc2-c2ccc(C)cc2)cc1	i	i	i	i	i	nt
COC(=O)C(NNc1ccccc1C)(NC(=O)c1ccc(F)cc1)C(F)(F)F (configuration not stated)	i	i	i	i	i	nt
CC(=O)c1ccc(-n2nncc2C(C)(C)C)cc1	i	i	i	i	i	nt
COC(=O)CSC(C)C(=O)Nc1nnc(C(C)C)s1 (configuration not stated)	i	i	i	i	i	nt
CN(C(=O)COC(=O)CNC(=O)c1ccc(Cl)cc1Cl)c1ccccc1	i	i	i	i	i	nt
O=C(Cc1ncc(C(F)(F)F)cc1Cl)NCCc1ccccc1	i	i	i	i	i	nt
CCN(c1ccccc1)S(=O)(=O)c1cc([N+](=O)[O-])ccc1N	i	i	i	i	i	nt
Cc1cc(N)ccc1N1CCCC1	73	75	87	64	66	nt
CCN(CC)c1ccc(NC(=O)COc2ccccc2C)cc1S(=O)(=O)Nc1ccccc1OC	i	i	i	i	i	i
